The values that follow come from the supplement of paper PMC10732440.

This assay concerns Caenorhabditis elegans N2 infected with Nematocida parisii ERTm1. The assay can be described thus: progeny production relative to DMSO uninfected control; higher = more progeny despite microsporidia infection (inhibition of infection with low host toxicity). Particulars: infection time 6 days. The method in brief:
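Progeny production is reported as a percentage of spore-free vehicle wells and averaged across replicates. It was measured after bleach-synchronised wild-type C. elegans L1 larvae (100 per well) spent 6 days shaking at 21°C in K-medium with E. coli OP50, 15,000 N. parisii spores/μL and compound at 100 μM or 40 μM in 1% DMSO. Counting used Rose Bengal staining, flatbed scanning and WorMachine, and each compound and dose was tested three times.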

± gives the standard deviation of the averaged measurements.

With `CN(C)[C@@H]1C(=O)C(C(N)=O)=C(O)[C@@]2(O)C(=O)C3=C(O)c4c(O)c(NC(=O)CN5CCCC5)cc(F)c4C[C@H]3C[C@@H]12`, the progeny production by setting is: (40 µM) 4.54 ± 0.11%; (100 µM) 6.16 ± 0.72%.
In the case of `O=C(O)C[C@H]1CC[C@H](c2ccc(-c3ccc(Nc4ccc(C(F)(F)F)nc4)cn3)cc2)CC1`, the progeny production (40 µM) came to 4.2 ± 3.2% and the progeny production (100 µM) was 10.5 ± 6.4%.
The matching figures for `O=C(Nc1ccc(F)cc1)c1nn(-c2ccccc2)c(=O)cc1Cl`: 5.87 ± 3.4% and 14 ± 9.4%.
As to `CNc1nc(=O)[nH]cc1F`, the progeny production is, setting by setting: (40 µM) 2.97 ± 1.7%; (100 µM) 12.9 ± 10%.
The matching figures for `O=c1oc2ccc(Br)cc2cc1CSc1ncc[nH]1`: 6.6 ± 2.9% and 11.1 ± 7.2%.
`COC(=O)Nc1nc2cc([S+]([O-])c3ccccc3)ccc2[nH]1` (stereo unspecified): the progeny production by setting is: (40 µM) 6.27 ± 3.5%; (100 µM) 23 ± 20%.
For the compound `COc1ccc(NS(=O)(=O)c2ccc(Cl)s2)cn1`, the progeny production runs as follows: (40 µM) 4.12 ± 0.52%; (100 µM) 15 ± 3%.
In the case of `CC1CCc2c(N3CCC(O)CC3)c(F)cc3c(=O)c(C(=O)O)cn1c23` (stereo unspecified), the progeny production was 8.47 ± 4.4% (40 µM) and 11 ± 2.9% (100 µM).
Turning to `O=C(O)CSc1cc(NS(=O)(=O)c2cccc3cccnc23)c2ccccc2c1O`, the progeny production reads like this: (40 µM) 6.14 ± 2.5%; (100 µM) 14.5 ± 8.5%.
Regarding `O=C(NN1C(=O)[C@@H]2[C@@H]3C=C[C@@H]([C@H]4C[C@@H]34)[C@@H]2C1=O)c1ccc(C(F)(F)F)cc1`, the progeny production by setting is: (40 µM) 3.22 ± 1.3%; (100 µM) 9.48 ± 4%.
The matching figures for `Cc1c[nH]c(=O)nc1NCc1ccccc1`: 7.05 ± 4.5% and 8.45 ± 2.8%.
The matching figures for `O=C(NCc1cccc2ccccc12)c1cccs1`: 3.62 ± 2.1% and 12.9 ± 10%.
The matching figures for `N=C(N)NCCCCC(=O)Nc1cc(C(F)(F)F)cc(NC(=O)c2cc(C(=O)Nc3cc(C(F)(F)F)cc(NC(=O)CCCCNC(=N)N)c3O[C@@H]3CCNC3)ncn2)c1O[C@@H]1CCNC1`: 7.1 ± 7.2% and 3.98 ± 2.8%.
`O=C1NC(=S)N/C1=C\c1cc(Br)cc(Br)c1O` had a progeny production (40 µM) of 6.18 ± 0.84% and a progeny production (100 µM) of 10.2 ± 8.1%.
The matching figures for `CC(C)(C)NC(=O)N[C@H](C(=O)N1C[C@H]2[C@@H]([C@H]1C(=O)NC(CC1CCC1)C(=O)C(N)=O)C2(C)C)C(C)(C)C` (stereo partly specified): 3.73 ± 0.22% and 7.69 ± 4.1%.
Regarding `COc1ccc(CNC(=O)C2CCN([C@H](C)c3cccc4ccccc34)CC2)cc1`, the progeny production reads like this: (40 µM) 4.66 ± 2.1%; (100 µM) 15.7 ± 6.6%.
Consider `CC(=N)N1CC[C@H](SC2=C(C(=O)O)N3C(=O)[C@@H]([C@@H](C)O)[C@H]3C2)C1`, for which the progeny production worked out at 4.18 ± 0.82% (40 µM) and 11.1 ± 7.9% (100 µM).
In the case of `Cc1[nH]c2ccccc2c1CC(=O)N[C@@H](Cc1ccccc1)C(=O)N(C)c1ccccc1`, the progeny production (40 µM) was 4.28 ± 2.4% and the progeny production (100 µM) was determined as 17.6 ± 9.7%.
In the case of `C[C@@H](NC(=O)c1ccccc1-c1ccccc1)B(O)O`, the progeny production worked out at 3.09 ± 1.4% (40 µM) and 21.8 ± 15% (100 µM).
For the compound `CS(=O)(=O)c1ccc(Oc2ccc(Cl)cc2)cc1`, the progeny production (40 µM) was 2.98 ± 0.48% and the progeny production (100 µM) is 13.1 ± 9.1%.
The matching figures for `CC(C)(C)c1cc(C(=O)/C(C#N)=N/Nc2cccc(Cl)c2)no1`: 4.44 ± 0.8% and 13.4 ± 11%.
`NC(=O)c1c(N)sc2c1CCCCC2`: the progeny production is, setting by setting: (40 µM) 3.71 ± 1.1%; (100 µM) 8.33 ± 4.8%.
For `Nc1nnc(-c2ccc(Cl)cc2)s1`, the progeny production runs as follows: (40 µM) 5.44 ± 1.4%; (100 µM) 16.3 ± 16%.
The matching figures for `CCO/N=C/c1ccc(OCCCCN2CCN(c3ccncc3)C2=O)cc1`: 5.24 ± 4.2% and 9.79 ± 7.8%.
For `O=S(=O)(Nc1ccccc1)c1ccc(NC(=S)Nc2ccccc2)cc1` the same measures were 8.72 ± 4.5% and 11.2 ± 6.4%.
Consider `O=c1[nH]c(=O)n(Cc2cccc(Oc3ccccc3)c2)cc1Nc1ccccc1`, for which the progeny production stood at 4.29 ± 3.5% (40 µM) and 9.39 ± 4.3% (100 µM).
With `CC(Oc1ccc(Cl)cc1Cl)C(=O)NCc1ccc2c(c1)OCO2` (stereo unspecified), the progeny production by setting is: (40 µM) 3.27 ± 0.72%; (100 µM) 14.5 ± 9.6%.
For `CNC(=O)C1O[C@@H](n2cnc3c(NCc4cccc(I)c4)nc(Cl)nc32)[C@H](O)[C@@H]1O` (stereo partly specified), the progeny production (40 µM) turned out to be 5.42 ± 1.8% and the progeny production (100 µM) is 12.6 ± 3.5%.
The matching figures for `Cc1c(F)cccc1NC(=O)Nc1ccc(Cl)c(S(=O)(=O)[C@H]2CCCNC2)c1O`: 8.9 ± 1.8% and 13 ± 5.7%.
For `NC(=O)c1cnc2ccc(S(=O)(=O)c3ccccc3)cc2c1Nc1ccc(O)cc1`, the progeny production stood at 6.94 ± 3.1% (40 µM) and 17.7 ± 11% (100 µM).
As to `O=C(Nc1ccccc1C(=O)O)c1cccc(Oc2ccccc2)c1`, the progeny production (40 µM) turned out to be 3.52 ± 1.3% and the progeny production (100 µM) came out at 16.2 ± 14%.
The matching figures for `NCc1ccc(S(N)(=O)=O)cc1`: 5.64 ± 3.5% and 7.3 ± 1.6%.
The matching figures for `Nc1nc(O)c(Br)c(-c2cccc(Cl)c2)n1`: 4.12 ± 0.52% and 12.1 ± 5.2%.
For `Cc1ncc([N+](=O)[O-])n1CC(C)O` (stereo unspecified) the same measures were 7.4 ± 3.9% and 7.52 ± 8.6%.
Consider `CC(C)(C)c1ccc(Oc2ccc(N)cc2)cc1`, for which the progeny production by setting is: (40 µM) 3.17 ± 1.1%; (100 µM) 11.1 ± 5.3%.
With `Cc1oncc1C(=O)Nc1ccc(C(F)(F)F)cc1`, the progeny production reads like this: (40 µM) 3.59 ± 1.6%; (100 µM) 6.66 ± 5%.
Consider `CC[C@@H](CO)NCCN[C@@H](CC)CO`, for which the progeny production amounted to 4.98 ± 2.4% (40 µM) and 6.91 ± 5.6% (100 µM).
For `CNCC(=O)OCc1cccnc1N(C)C(=O)OC(C)[n+]1cnn(C[C@](O)(c2cc(F)ccc2F)[C@@H](C)c2nc(-c3ccc(C#N)cc3)cs2)c1` (stereo partly specified) the same measures were 7.13 ± 1.5% and 16.8 ± 10%.
